NPR2 activator: GC-B (human) receptor activation; P20594; HEK293-GC-B cells, CNP EC30, cGMP TR-FRET; 0% at EC30 CNP, 100% saturating CNP; AID 1920062; activation, % at 10 µM; 370,000 tested, 0.11% active;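 active means activation at 10 µM reaching about 35% in either raw or pattern-adjusted values, limit read from the data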
HSF1 activator: increases HSF-1 driven luciferase reporter signal; 300,000 tested, 1.7% active; NIH3T3-HGL HSF-1 luciferase reporter, MG132, 8 h; 100% = twice DMSO control signal; activation, % at 9 µM;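 active means mean replicate activation of at least 50% with a set share of replicates each reaching 50%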;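 further: 0% = median of the neutral control wells and 100% = twice that signal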
aDG glyco act: alpha-DG glycosylation activation; 360,000 tested, 0.22% active; activation, % at 10 µM; Pro5-aDG cells, alpha-DG glycosylation AlphaScreen (IIH6); 0% Pro5, 100% B10-LARGE cell signal; AID 624168;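 active means activation of at least 8% versus controls, or a plate z-score of at least 8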;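 further: Pro5 are CHO cells carrying HIG-tagged alpha-DG that lacks glycosylation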
DYRK1A inh: blocks rat Dyrk1A kinase activity; ADP-Glo luminescence, NFATc1 peptide; Q63470; 310,000 tested, 0.43% active; inhibition, % at 12.5 µM; AID 504441; in the data active means inhibition above about 50%;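 further: plate controls were vehicle with enzyme for no effect and no enzyme for full effect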
NPR1 activator: GC-A (human) enzyme activation; AID 1671463; 370,000 tested, 0.14% active; HEK293 GC-A cells, cGMP TR-FRET, EC30 ANP; 0% at EC30 ANP, 100% saturating ANP; activation, % at 10 µM; P16066; in the data active means activation above about 40%
HSF1 inhib: HSF1 inhibition; NIH3T3-HGL HSE-luciferase, MG132-induced, luminescence 8 h; active compounds read low; activity change, negative = inhibition, % at 7.5 µM (by protocol); 300,000 tested, 0.77% active;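 active means more than half of replicate wells show activity change below -50%, luminescence cut by over half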;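 further: luciferase reports HSF-1 transcriptional activity via heat shock element; 0% = median of DMSO wells and -100% = zero luminescence signal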
An asterisk follows results filed as active; . = no result shown. Only some compounds are listed: those with a hit (about 2.5% of all), similar ones and a draw of the others.

SMILES | NPR2 activator | HSF1 activator | aDG glyco act | DYRK1A inh | NPR1 activator | HSF1 inhib
Clc1ccc(-c2cnn3c(-c4ccncc4)ccnc23)cc1 | 0 | -8 | 1 | 5 | 4 | -7
Cn1ccnc1Sc1cc(NCCCO)c([N+](=O)[O-])c2nonc12 | -3 | -96 | 0 | 16 | 5 | -95*
N=c1c2c(-c3ccccc3)c(-c3ccccc3)n(Cc3ccco3)c2ncn1CCCN1CCOCC1 | -15 | 102* | 1 | -4 | -29 | 49
CC(=O)c1ccc(NC(=O)COc2ccc3c(c2)OCO3)cc1 | 2 | 56* | 0 | 0 | 2 | 17
N=c1n(CCN2CCCCC2)c2ccccc2n1CC(=O)c1ccc(Cl)c(Cl)c1 | -4 | 22 | 5.4* | . | -5 | 8
S=C(c1ccc(-c2ccc(Br)cc2)o1)N1CCCCC1 | -1 | 62* | 0 | 5 | 3 | 16
O=c1ncn(-c2cccc(Cl)c2)c2ccccc12 | -20 | -9 | 0 | 20 | -10 | -6
CCOC(=O)N1CCC(NC(=O)C2CCN(S(=O)(=O)c3cccs3)CC2)CC1 | 2 | 18 | 0 | -5 | 2 | 2
O=C(O)c1ccc(COc2ccc(CO)cc2Cl)cc1 | -1 | -21 | 0 | 4 | -3 | -7
Cc1sc(NC(=O)c2cccc(N3C(=O)CCC3=O)c2)nc1-c1ccccc1 | -7 | -1 | 0 | . | 77* | 0
N#CCc1ccc(NC(=O)Nc2cccc3ccccc23)cc1 | . | -82 | 0 | -5 | . | -78*
COc1ccc(NC(=O)c2csc3c2CCCC3)cc1 | -6 | 53* | 0 | 4 | -1 | 34
CCc1ccc(NC(=O)c2cnn(-c3ccccc3)c2C)cc1 | 2 | 57* | 0 | -3 | 5 | 23
C(=C\c1ccc2ccccc2n1)/c1ccccc1 | -7 | -12 | 0 | 5 | -5 | -30
CC(C)Oc1cc(F)ccc1-c1cc(C(=O)Nc2ccccc2)[nH]n1 | 2 | . | 0 | . | -2 | .
COCCn1c(C)cc(C(=O)COC(=O)c2cc3c(s2)CCC3)c1C | 0 | 22 | 0 | -3 | 3 | 19
O=C(CN(c1ccc(Cl)cc1)S(=O)(=O)c1ccccc1)N/N=C/c1ccco1 | -5 | 15 | 0 | -11 | 0 | -6
COc1ccc(CCNC(=O)COc2ccc(N(C)S(=O)(=O)c3ccc(C)cc3)cc2)cc1 | -10 | 53* | 0 | 1 | -12 | 8
Cc1cc(OCc2cc(C(=O)N(C)CCOc3ccccc3)no2)cc(C)c1Cl | -3 | 8 | 0 | -3 | 5 | 9
N#C/C(=C\C=C\c1ccccc1[N+](=O)[O-])C(=O)NCc1ccccc1 | -3 | 94* | 0 | 1 | -4 | 56
COc1cccc(-c2csc3nnc(SCC(=O)c4ccc(NC(C)=O)cc4)n23)c1 | -1 | . | 0 | 2 | 2 | .
O=C(NCc1ccncc1)c1cc(-c2ccc(Cl)cc2)oc1C(F)(F)F | 0 | 7 | 0 | 13 | 6 | 1
O=C(Nc1ccc(F)cc1)c1ccc2ncsc2c1 | -1 | 5 | 0 | 4 | -2 | -2
C/C(=N\Nc1nc(-c2ccccc2)cs1)c1cccs1 | 3 | -75 | -1 | 3 | 4 | -70*
CCCCN(C)C(=S)Nc1ccc2nc(N3CCN(CC)CC3)cc(C)c2c1 | 2 | -71 | 0 | -2 | 2 | -64*
SMILES | NPR2 activator | HSF1 activator | aDG glyco act | DYRK1A inh | NPR1 activator | HSF1 inhib
O=C1/C(=C/c2ccccc2Cl)SC(=S)N1CCC(=O)N1CCCCC1CCO (stereo unspecified) | -1 | 68* | 2 | . | -6 | 39
CC(Sc1nc(NC(C)(C)C)nc(N(C)C)n1)C(=O)Nc1ccccc1 (stereo unspecified) | 1 | 29 | 0 | . | -7 | 9
COc1cc(/C=N/N2CCOCC2)ccc1OCc1ccc(Cl)cc1 | -2 | 80* | 0 | . | -1 | 34
CCOC(=O)c1cccc(NC(=O)c2cnc3ccccc3n2)c1 | -9 | -1 | 3 | 37 | 1 | 7
NC(=O)c1cc(Cc2ccccc2)sc1NC(=O)c1ccco1 | 4 | 134* | 0 | 6 | 8 | 94
CC1(C)CC(NC(=S)NC2CC2)CC(C)(C)N1 | 6 | 3 | 1 | 4 | 1 | -5
Cc1ccc(NC(=O)c2cc(-c3cc(Cl)ccc3O)n[nH]2)cc1C | 7 | -8 | 0 | -1 | 19 | 0
O=C1COc2ccc(C(=O)CCl)cc2N1 | 1 | -16 | 0 | 4 | 2 | -3
CCOC(=O)N1CCN(C(=O)c2cn(CC(C)C)c(=O)c3c2c2ccccc2n3C)CC1 | -17 | -8 | 0 | -2 | -12 | 5
Brc1cnc2nc(SC/C=C/c3ccccc3)[nH]c2c1 | -2 | 62* | 0 | -1 | -7 | 50
CCOC(=O)C(=O)Nc1ccc(F)cc1 | -3 | -6 | 0 | 1 | -2 | 5
Cc1cc2nc(Sc3c([N+](=O)[O-])nc(C)n3Cc3ccccc3)[nH]c2cc1C | 1 | 95* | 0 | -4 | -2 | 77
COC(=O)c1ccc2nc(-c3ccco3)c(Cc3cccc(F)c3)n2c1 | 42* | . | 0 | . | 29 | .
O=C(CSc1c2c(nc3cc(Cl)ccc13)CCCC2)NCCN1CCOCC1 | -7 | 65* | 0 | 3 | -9 | 43
CN1CCN(c2ccc(NC(=O)c3ccc([N+](=O)[O-])o3)cc2Cl)CC1 | 1 | -79 | 0 | -2 | -1 | -78*
COc1cccc2sc(N(C)c3ccccc3)nc12 | -9 | 64* | 0 | 5 | -4 | 19
Cc1cccc(CN2CCC(C(=O)Nc3cccc(-c4cscn4)c3)CC2)n1 | -4 | 82* | 0 | . | -6 | 40
CCc1ccc(NC(=O)COC(=O)CC2CCCC2)cc1 | 2 | . | 0 | 2 | 3 | .
Cc1ccc2cc(CN(c3ccccc3C)S(=O)(=O)c3ccccc3)c(=O)[nH]c2c1 | 3 | 3 | 0 | -3 | 4 | 2
O=C(NC1=NCCS1)C1CC(=O)N(c2ccc(Cl)cc2)C1 (stereo unspecified) | -4 | 10 | 0 | -2 | 3 | -1
CCCN(CC(=O)Nc1ccc(Cl)cc1Cl)C(=O)/C=C/c1ccco1 | 3 | 64* | 0 | 0 | -1 | 50

Assay outcomes from PubChem.
